Reference: paper PMC6212790, “How bacterial xenogeneic silencer rok distinguishes foreign from self DNA in its resident genome”
Over roughly 33,000 sequences, “e-score” has its median near -0.038; the highest 2% begin near 0.33. The entries come from a sample that favours the highest values as a whole.

Target: T1, GST-Rok-C97-191 (Bacillus subtilis subsp. subtilis str. …, UniProt O34857 97-191)
T1 sequence: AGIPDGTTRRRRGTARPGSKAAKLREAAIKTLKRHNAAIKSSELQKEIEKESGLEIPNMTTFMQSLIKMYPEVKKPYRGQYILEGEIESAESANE
Test: protein binding microarray; Rok is a gene silencer of Bacillus subtilis; high values mean tight binding
Conditions: protein: recombinant; tags: GST (pTH5325, pDEST15-Magic modified); dsDNA, one strand shown
Outline: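 Each has a 25-mer constant primer and a 35-mer variable part from a de Bruijn sequence of order 10, covering every non-palindromic 8-mer at least 32 times (palindromic 16). Preference for each 8-mer is given as a rank-based, unitless enrichment score (E-score). Its range runs from 0.5 (most favored) to −0.5 (most disfavored).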

Sequence | binding signal
ACTATACT | 0.0926 E-score
ACAAGGGC | -0.198 E-score
CATATACC | 0.222 E-score
ACTATTGC | 0.313 E-score
ACATAGAC | 0.0775 E-score
ACAGATAT | 0.185 E-score
AAAACTCC | 0.137 E-score
CAATAAGA | -0.045 E-score
CAAAGGAG | -0.156 E-score
AAGTAATA | 0.29 E-score
ATTATTAG | 0.325 E-score
AACTATTG | 0.291 E-score
ACCCGTTG | -0.159 E-score
CAATCTAC | 0.395 E-score
AACCCACT | 0.0905 E-score
ATCTAACA | 0.192 E-score
TAATAGTA | 0.423 E-score
AATCTATC | 0.421 E-score
AGTCCTCC | -0.0852 E-score
AGGTTAGG | -0.139 E-score
CTTGACGA | -0.14 E-score
TAACTAGA | 0.247 E-score

Sequence | binding signal
TAACTAAA | 0.23 E-score
GTGGTAAA | 0.21 E-score
ATAGTACC | 0.254 E-score
GATGGCGA | 0.0644 E-score
AAATTCTC | 0.0486 E-score
GGAAGTCA | -0.092 E-score
AATAAAAA | 0.295 E-score
TATGACGA | 0.0683 E-score
ACACTACC | -0.0628 E-score
CTAAACGA | -0.0375 E-score
GGTAAATA | 0.318 E-score
GCTAGGTA | 0.145 E-score
TAAAAGGA | -0.0824 E-score
AATTGCGG | 0.0377 E-score
CAAATTAC | 0.33 E-score
AGAATGCG | 0.105 E-score
ATATACTA | 0.436 E-score
ATTCTACG | 0.179 E-score
ACGGGAGA | -0.12 E-score
CGTAGAAA | 0.338 E-score
GCCGAATA | 0.0948 E-score
GATTACAA | 0.134 E-score

Sequence | binding signal
ATATAAAT | 0.419 E-score
AGTCAACT | 0.173 E-score
CTTACTAC | 0.171 E-score
ACATATGT | 0.4 E-score
ACATACTA | 0.305 E-score
AGCTACTA | 0.378 E-score
AATGTAAC | 0.166 E-score
ATAAATAA | 0.269 E-score
CCGTAGAA | 0.289 E-score
CGACTCTA | -0.0898 E-score
TAAATCAA | 0.178 E-score
AACTAAAA | 0.347 E-score
AACTAAAC | 0.00571 E-score
GATAGAGA | 0.104 E-score
ATATAGTG | 0.253 E-score
TCATACCA | 0.0725 E-score
GGTAGAGA | 0.173 E-score
CAATGAAA | -0.098 E-score
AGACGTGC | -0.045 E-score
AGCTATCA | 0.335 E-score
CGACCACA | -0.0849 E-score
ATATATTG | 0.419 E-score

Sequence | binding signal
GGCGAAGA | -0.0389 E-score
AATACAGG | -0.0587 E-score
AGCGACCT | 0.06 E-score
ACATAGAG | -0.0925 E-score
AGAAGCGA | -0.104 E-score
ATAATATC | 0.209 E-score
AACTACCT | 0.412 E-score
GACACTGC | -0.137 E-score
CATTTACG | 0.0408 E-score
CTATCTTC | 0.105 E-score
CCAGAAAG | -0.066 E-score
TACCTATA | 0.375 E-score
GGTTATAA | 0.0781 E-score
AGCTACCA | 0.35 E-score
AACTACCC | 0.338 E-score
GTATAGAA | 0.278 E-score
ATTACTAG | 0.392 E-score
AGTGGTAG | 0.378 E-score
ACGGGTAG | 0.0714 E-score
CTCGCATC | -0.126 E-score
